aSyn UTR act = Activators working through SNCA 5'UTR binding (MLPCN). alpha-synuclein 5'UTR reporter, activators screen. activity score, % (tested at 7.5 µM), hits read low. hit rate 7.1% among 300,000. AID 1814; in the data active = activity score below about -60%
* = called active by the depositor. Not all results are given here.

SMILES | aSyn UTR act
Clc1nc(CN2CCCCC2)nc2sc3c(c12)CCCC3 | -67.7*
S=C(c1ccc(-c2ccc(Br)cc2)o1)N1CCOCC1 | -178.0*
Cn1sc(NC(=O)c2ccc(Cl)cc2)nc1=O | -115.1*
Cc1cc(NC(=O)C2COc3ccccc3O2)no1 (stereo unspecified) | -114.7*
Cc1csc(SCC(=O)c2cc(C)n(Cc3cccs3)c2C)n1 | 73.0
Cc1ccc(C(=O)CSc2nnc(C)s2)cc1 | -85.0*
Nc1ccc(C(=O)N/N=C/c2cn(Cc3ccc(F)cc3)c3ccccc23)cc1 | 64.3
CSc1ccccc1OCc1cc(C(=O)N2CCN(c3ccccc3)CC2C)no1 (stereo unspecified) | -107.8*
O=C(O)/C(=C\C(=O)c1ccccc1)Nc1ccccc1 | -90.5*
CCCCc1nc2cc(C(=O)N3CCCC(COC)C3)ccc2o1 (stereo unspecified) | -86.2*
Cc1cccc(-c2noc(CSc3ccccc3)n2)c1 | -169.6*
O=C(Nc1ccccc1)c1ccc(F)cc1F | -107.9*
CC1CCc2c(sc(NC(=O)CSc3ncn[nH]3)c2C#N)C1 (stereo unspecified) | 90.5
O=C(N/N=C/c1ccc[nH]1)c1sc2ccccc2c1Cl | -104.7*
OC(COc1ccc2ccccc2c1Cl)CN1CCOCC1 (stereo unspecified) | -150.4*
COc1ccc(N2Cc3ccc(OC)c(OC)c3C2=O)cc1 | -223.7*
O=C(Nc1ccc(NC(=O)c2ccco2)c(Cl)c1)c1ccc2c(c1)OCCO2 | -76.1*
O=C(Nc1ccc(NC(=O)c2cc3ccccc3o2)cc1)c1ccco1 | -94.7*
CCc1ccc(-c2cc(-c3n[nH]c(=S)n3CC)c3ccccc3n2)cc1 | -68.5*
Cc1cccn2cc(COc3cccc([N+](=O)[O-])c3)nc12 | -65.1*
OCCc1ccc(-c2ccc(Cl)cc2)o1 | -65.1*
COc1ccccc1N1CCN(C(=O)CSc2ncccc2-c2nc3ccccc3[nH]2)CC1 | -68.2*
COC(=O)CC(=O)CSc1nc2c(cc1C#N)CCCCC2 | -61.7*
COc1ccc(/C(N)=N/OC(=O)C2CCCCC2)cc1 | -131.1*
O=C1C2C(C(=O)N1/N=C/c1cccc([N+](=O)[O-])c1)C1C=CC2C12CC2 (stereo unspecified) | -153.0*
SMILES | aSyn UTR act
CCOc1ccc(/C=C2\SC(=S)N(CCC(=O)O)C2=O)cc1 | 114.6
COc1ccc(OCCCn2cc(/C=C3/C(=N)N4C=C(C)SC4=NC3=O)c3ccccc32)cc1 | -69.5*
O=C(Nc1ccc(F)cc1F)c1csc(-c2cccs2)n1 | -270.1*
O=C(CSC(=S)N1CCSCC1)c1ccccc1 | -93.9*
Oc1ccc(-c2csc(Nc3ccccn3)n2)cc1O | -138.8*
COc1cccc(/C=N/NC(=O)c2ccc(N3CCCC3=O)cc2)c1 | -112.3*
CCc1ccc(C(=O)Nn2cnc3ccccc3c2=O)cc1 | -150.1*
O=c1c2c3c(sc2nc2n1CCCCC2)C(O)CCC3 (stereo unspecified) | -85.0*
CCn1nnc(NC(=O)c2ccc(-c3ccc(Cl)cc3)o2)n1 | -63.9*
O=C(N/N=C(\c1ccccc1)c1ccccn1)c1ccccc1Cl | 67.5
COc1ccc(C(=O)NCCC2=CCCCC2)cc1OC1CCN(C(C)C)CC1 | -74.5*
CS(=O)(=O)c1nc(S(=O)(=O)c2ccc(Cl)cc2)c(N2CCC3(CC2)OCCO3)s1 | -156.1*
Cc1ccc(Cn2nc(C)cc2C(=O)Nc2ccccc2Cl)cc1 | -151.5*
CCc1ccc(OCC(=O)O/N=C(\N)c2ccncc2)c(Br)c1 | -136.5*
O=C1CCC/C(=N/NC(=O)c2sc3ccccc3c2Cl)C1 | -89.7*
Cc1cccc(-n2ncc3c(N4CCC5(CC4)OCCO5)ncnc32)c1 | -81.6*
CCCNC(=O)c1ccc2c(=O)c(O)c(-c3ccc(F)cc3)[nH]c2c1 | 80.7
O=C1CN(c2ccccc2)C(=S)N1C(=O)c1ccc(Br)cc1 | -149.9*
CN(C)CCCN(C(=O)CCc1ccccc1)c1nc2ccc(Cl)cc2s1 | 109.5
Cc1ccccc1-c1nc(-c2ccc(NC(=O)c3ccc4c(c3)OCO4)cc2)no1 | -70.8*
Cn1c(-c2ccccc2)cnc1NCc1cc(Cl)ccc1O | -66.5*
C=CCn1cccc(C(=O)Nc2ccc(C)c(C)c2)c1=O | -124.3*
O=C(Nc1ccccc1)OCCOc1ccccc1Br | -125.3*
Cn1c(=O)c(C(=O)NCc2ccccc2Cl)c(O)c2ccccc21 | -78.0*
COc1cnc(-c2ccccn2)nc1Oc1ccc(F)cc1F | -117.9*
SMILES | aSyn UTR act
COc1cccc(-c2cc(C(=O)Nc3ccccc3SC)no2)c1 | -141.1*
O=[N+]([O-])c1cccc(-c2noc(-c3ccco3)n2)c1 | -95.8*
CC(=O)Nc1ccc(C(=O)Cn2nnc3ccccc3c2=O)cc1 | -65.7*
c1ccc(NCC2OCc3ccccc3CO2)cc1 | -147.0*
Nc1cc(C2CCCC2)nn1-c1ccccc1 | -128.0*
O=C(Nc1ccc2c(c1)OCO2)C1CCCCC1 | -91.8*
O=C(O)Cc1sc(Nc2ccccc2)nc1-c1ccc(Cl)cc1 | -149.4*
Cc1cccc(OCc2cc(-c3ccccc3)no2)c1C | -112.3*
CCNC(=S)Nc1ccc(OCc2nc3ccccc3s2)cc1 | -89.7*
CCOC(=O)N1CCN(C(=O)c2ccc3c(c2)sc2nc(-c4ccccc4)cn23)CC1 | -108.7*
Cc1ccnc(NC(=O)CCC(=O)c2cccs2)c1 | 84.0
COc1ccccc1/C=C/C(=O)Nc1cccnc1 | -75.8*

Compound activity as filed in PubChem BioAssay.
